Reference: PubChem BioAssay AID624136 (Broad Institute, 2012)
In all, about 17,000 compounds went through this assay and about 75 (0.4%) were called active.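 Rule for the calls: active = compounds whose four printed spots each glow above background more than chance allows, each with a p-value under 7%; inactive = the rest.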 What follows is part of a selection rich in actives, with near analogues and random picks from the rest.

What follows are compounds tested on mutant tumor protein p53 (GST-tagged), Homo sapiens (assay: small molecules binding GST-tagged mutant p53 – biochemical, small molecule microarray, anti-GST fluorescence, primary screen (AID 624136)).

outcome, inactive:
C[C@@H]1CN([C@H](C)CO)C(=O)c2cccc(NC(=O)Nc3ccc(F)cc3)c2O[C@@H]1CN(C)Cc1ccc(C(F)(F)F)cc1
O=C(NCc1cccnc1)c1cnn2c(C(F)F)cc(-c3ccccc3)nc12
CNC[C@H]1OCCCC[C@@H](C)Oc2ccc(NC(=O)c3ccncc3)cc2C(=O)N([C@H](C)CO)C[C@H]1C
Cn1nnc2cc(C(=O)N(CCO)c3ccccc3)ccc21
C[C@@H]1CN([C@@H](C)CO)C(=O)Cc2cc(NC(=O)Cc3cn(C)c4ccccc34)ccc2O[C@H]1CN(C)Cc1ccc(C(=O)O)cc1
Cc1noc(C)c1S(=O)(=O)Nc1cccc2c1O[C@H](CN(C)Cc1ccc(C(F)(F)F)cc1)[C@H](C)CN([C@@H](C)CO)C2=O
CC(=O)Nc1ccccc1-c1cn(CC(=O)N2CCOCC2)nn1
CCCN(C)C[C@@H]1OCCCC[C@H](C)Oc2ccc(NS(=O)(=O)c3ccc(C)cc3)cc2C(=O)N([C@H](C)CO)C[C@@H]1C
Cc1noc(C)c1NC(=O)Nc1ccc2c(c1)C(=O)N([C@@H](C)CO)C[C@H](C)[C@@H](CN(C)C)O2
C[C@@H]1CN([C@@H](C)CO)C(=O)c2cc(N(C)C)ccc2O[C@@H](C)CCCCO[C@@H]1CN(C)C(=O)CCC(F)(F)F
CC(C)NC(=O)Nc1ccc2c(c1)C(=O)N([C@H](C)CO)C[C@H](C)[C@@H](CN(C)C(=O)CCCN(C)C)OCCCC[C@@H](C)O2
Cc1noc(C)c1S(=O)(=O)Nc1ccc2c(c1)CC(=O)N([C@@H](C)CO)C[C@H](C)[C@H](CN(C)C(=O)Nc1ccccc1)O2
CC(C)NC(=O)N(C)C[C@@H]1OCCCC[C@@H](C)Oc2ccc(NC(=O)CCCN(C)C)cc2C(=O)N([C@@H](C)CO)C[C@@H]1C
COc1ccc(S(=O)(=O)Nc2ccc3c(c2)C(=O)N([C@@H](C)CO)C[C@@H](C)[C@H](CN(C)S(=O)(=O)c2cccs2)O3)cc1
COc1ccc(NC(=O)N(C)C[C@H]2Oc3ccc(NS(=O)(=O)c4ccc(C)cc4)cc3C(=O)N([C@@H](C)CO)C[C@H]2C)cc1
COc1ccc(C(=O)CCC(=O)Nc2cccnc2)c(OC)c1
C[C@H](CO)N1C[C@H](C)[C@H](CN(C)S(=O)(=O)c2cccs2)OCCCC[C@H](C)Oc2ccc(NC(=O)CCCN(C)C)cc2C1=O
CCOC(=O)c1c(CN2CCOCC2)nc2c3ccccc3ccn12
CS(=O)(=O)N(CC(=O)Nc1ccc(F)c(F)c1)c1ccccc1F
COC(=O)c1ccccc1NC(=O)Cc1coc2cc(C)cc(C)c12
COc1ccc(-c2nnc(SCC(=O)Nc3c(C)n[nH]c3C)n2-c2ccccc2)cc1OC
C[C@H]1CN([C@@H](C)CO)C(=O)Cc2cc(NC(=O)c3ccncc3)ccc2O[C@@H]1CN(C)C(=O)Nc1ccccc1
C[C@@H]1CCCCO[C@H](CN(C)Cc2ccc3c(c2)OCO3)[C@@H](C)CN([C@H](C)CO)C(=O)c2cc(N(C)C)ccc2O1
O=C1N(CCS(=O)(=O)c2ccccc2)Cc2ccccc2[C@H]2OC(c3ccc(OCCCO)cc3)=N[C@@]12CCS(=O)(=O)c1ccccc1
C[C@H](CO)N1C[C@H](C)[C@H](CN(C)C(=O)Nc2ccc(F)cc2)Oc2ccc(NC(=O)Cc3cn(C)c4ccccc34)cc2CC1=O
C[C@H](CO)N1C[C@H](C)[C@H](CN(C)S(=O)(=O)c2ccc(Cl)cc2)Oc2c(NS(C)(=O)=O)cccc2C1=O
C[C@@H]1CN([C@@H](C)CO)C(=O)c2cc(NC(=O)Cc3ccccc3)ccc2O[C@H]1CN(C)CC1CC1
C[C@H]1CN([C@@H](C)CO)C(=O)c2cc(NC(=O)NC3CCCCC3)ccc2O[C@@H]1CN(C)C(=O)Nc1cccc2ccccc12
COc1ccccc1-c1nnc(SCC(=O)Nc2ccccc2)o1
C[C@@H]1CN([C@H](C)CO)C(=O)c2cc(NS(=O)(=O)c3ccccc3)ccc2O[C@@H](C)CCCCO[C@H]1CN(C)C(=O)C1CCCCC1
Cc1ccc(S(=O)(=O)N(C)CC(=O)Nc2ccc(C#N)cc2)cc1
C[C@H]1CN([C@@H](C)CO)C(=O)c2cccc(NC(=O)Nc3cccc4ccccc34)c2O[C@@H]1CN(C)C(=O)NC1CCCCC1
C[C@H](CO)N1C[C@H](C)[C@H](CN(C)S(=O)(=O)c2cccs2)Oc2c(NS(=O)(=O)c3ccc(Cl)cc3)cccc2C1=O
O=C(C1=C[C@H](c2csc3ccccc23)C[C@H](OCc2ccc(CO)cc2)O1)N1CCCCC1
C[C@@H]1CN([C@H](C)CO)C(=O)Cc2cc(NC(=O)Nc3ccc(F)cc3)ccc2O[C@@H]1CN(C)Cc1ccc2c(c1)OCO2
C[C@@H]1CN([C@@H](C)CO)C(=O)Cc2cc(NS(=O)(=O)c3ccc(Cl)cc3)ccc2O[C@H]1CN(C)CC1CCCCC1
CNC[C@@H]1Oc2ncc(-c3ccc(F)cc3)cc2C(=O)N([C@H](C)CO)C[C@@H]1C
CCNc1nc(NCC)nc(OCC#N)n1
CO[C@@H]1[C@@H](OC(N)=O)[C@@H](O)C(Oc2ccc3c(O)c(NC(=O)c4ccc(O)c(CC=C(C)C)c4)c(=O)oc3c2C)OC1(C)C (stereo not given in full)
COc1ccc2ncnc(NCc3ccc4c(c3)OCO4)c2c1
COc1ccc(S(=O)(=O)Nc2ccc3c(c2)CC(=O)N([C@H](C)CO)C[C@H](C)[C@H](CN(C)Cc2ccc(C(F)(F)F)cc2)O3)cc1
C[C@H]1CN([C@@H](C)CO)C(=O)Cc2cc(NC(=O)NC3CCCCC3)ccc2O[C@H]1CN(C)S(=O)(=O)c1cccs1
COc1ccc(CN(C)C[C@H]2Oc3c(NC(=O)c4cnccn4)cccc3C(=O)N([C@H](C)CO)C[C@@H]2C)cc1
COc1cc(CCC(=O)O)oc(=O)c1
C[C@H](CO)N1C[C@H](C)[C@@H](CN(C)C(=O)Nc2ccc3c(c2)OCO3)Oc2ccc(NS(=O)(=O)c3ccc(Cl)cc3)cc2C1=O
